About 83,000 compounds went through this panel and 20% of them were active in at least one assay; those are over-represented in the sample as a whole.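 Activity criterion: percent growth below 10, measured after cells in 96-well plates were exposed to a single compound concentration for 48 hours.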 Values without a mark were called inactive. Activity calls are given as the source filed them.

Some test systems named below: SR leukemia; RPMI-8226 leukemia; OVCAR-8 ovarian; OVCAR-5 ovarian; OVCAR-4 ovarian; SK-OV-3 ovarian; IGROV1 ovarian; OVCAR-3 ovarian; HS 578T breast; NCI/ADR-RES ovarian; T-47D breast; BT-549 breast; MDA-MB-435 melanoma; SW-620 colon; MCF7 breast; HCT-116 colon; HCC-2998 colon; KM12 colon.
What all share (assay): NCI-60 one-dose screen, 48 h (100 = growth as untreated, 0 = no growth, -100 = all killed)
Common to all, as to settings: 10 µM

On to `COc1ccc(C2C=C(c3ccc(Cl)c(Cl)c3)N=C3SC(C)=CN32)cc1OC` (centres undefined), for which the growth with SR leukemia was 61.9%; in the test on RPMI-8226 leukemia, 38.4%; in the test on OVCAR-8 ovarian, 68.7%; with OVCAR-5 ovarian, 97.1%; with OVCAR-4 ovarian, 72.9%; in the test with SK-OV-3 ovarian, 109%. For the same compound, the growth in the test with IGROV1 ovarian was 72.2%; in the test on OVCAR-3 ovarian, 60.9%; with HS 578T breast, 90.8%; in the test on NCI/ADR-RES ovarian, 79.4%; in the test with T-47D breast it was 64%; in the test with BT-549 breast, 89.1%. In addition, the growth in the test on MDA-MB-435 melanoma was 69.4%; with SW-620 colon, 85.7%; with MCF7 breast it was 72.8%; with HCT-116 colon it was 48.8%; with HCC-2998 colon it was 77.8%; in the test on KM12 colon it was 57%.
As for `CCOC(=O)Nc1ccc2c(c1)C(=O)N(CC)c1ccccc1O2`, the growth in the test on SR leukemia is 8.37% (active); with RPMI-8226 leukemia it was 12.4%; in the test on OVCAR-8 ovarian, 7.22% (active); in the test on OVCAR-5 ovarian, 74%; in the test on OVCAR-4 ovarian, 43.7%; with SK-OV-3 ovarian it was 23.2%. Further, the growth is 32.1% with IGROV1 ovarian; -7.48% (active) in the test with OVCAR-3 ovarian; 46% with HS 578T breast; 8.14% (active) in the test with NCI/ADR-RES ovarian; 73.4% in the test on T-47D breast; 26.2% in the test on BT-549 breast. Besides, the growth is -17.1% (active) in the test on MDA-MB-435 melanoma; 32.7% in the test on SW-620 colon; 14.2% in the test on MCF7 breast; 9.54% (active) in the test on HCT-116 colon; 18.2% with HCC-2998 colon; 14.7% with KM12 colon.
As for `CCCCn1c(=O)[nH]c(N)c(C(c2ccc(Cl)cc2)c2c(N)[nH]c(=O)n(CCCC)c2=O)c1=O`, the growth was 24.2% in the test with SR leukemia; 25.5% with RPMI-8226 leukemia; 46.7% with OVCAR-8 ovarian; 87.8% with OVCAR-5 ovarian; 42.7% with OVCAR-4 ovarian; 56.5% in the test with SK-OV-3 ovarian. Moreover, the growth in the test with IGROV1 ovarian is 46%; in the test on OVCAR-3 ovarian it was 27.2%; in the test on HS 578T breast, 50.6%; in the test on NCI/ADR-RES ovarian it was 103%; with T-47D breast it was 21%; with BT-549 breast, 49.8%. In addition, the growth is 31.1% in the test on MDA-MB-435 melanoma; 64.2% with SW-620 colon; 21.1% in the test with MCF7 breast; 27.3% with HCT-116 colon; 54.7% in the test on HCC-2998 colon; 35.3% in the test on KM12 colon.
Consider `CC1(C)CNC(=O)N1`, for which the growth in the test with SR leukemia is 95.2%; in the test on RPMI-8226 leukemia, 95.8%; with OVCAR-8 ovarian, 99.8%; in the test with OVCAR-5 ovarian it was 108%; in the test with OVCAR-4 ovarian, 99.7%; in the test with SK-OV-3 ovarian, 95.6%. For the same compound, the growth is 99.9% with IGROV1 ovarian; 108% with OVCAR-3 ovarian; 98.8% in the test with HS 578T breast; 109% in the test with NCI/ADR-RES ovarian; 99.2% with T-47D breast; 103% with BT-549 breast. The growth is 102% in the test with MDA-MB-435 melanoma; 102% with SW-620 colon; 94.5% with MCF7 breast; 91.6% in the test on HCT-116 colon; 95.7% in the test with HCC-2998 colon; 104% in the test on KM12 colon.
For the compound `COc1cc(OC)cc(-c2ccc(-c3ccc(C(=N)N)cn3)o2)c1`, the growth in the test with SR leukemia was 0.771% (active); in the test on RPMI-8226 leukemia, -50% (active); in the test with OVCAR-8 ovarian, 9.75% (active); in the test with OVCAR-5 ovarian it was -0.187% (active); with OVCAR-4 ovarian, 23.1%; in the test with SK-OV-3 ovarian it was 31.2%. Moreover, the growth was 27% in the test on IGROV1 ovarian; 19.4% in the test with OVCAR-3 ovarian; -11.6% (active) in the test on HS 578T breast; 74.5% in the test with NCI/ADR-RES ovarian; -56.9% (active) in the test on T-47D breast; -3.57% (active) in the test on BT-549 breast. Besides, the growth is -63.6% (active) in the test on MDA-MB-435 melanoma; -90.3% (active) with SW-620 colon; -66.2% (active) with MCF7 breast; -86.5% (active) with HCT-116 colon; -87.4% (active) in the test on HCC-2998 colon; -11.2% (active) in the test with KM12 colon.
For `COc1ccc(Cn2cc3c(c2-c2cc(OC)c(OC)c(OC)c2)CCc2cnoc2-3)cc1N`, the growth in the test on SR leukemia is 14.8%; in the test on RPMI-8226 leukemia, 25.7%; in the test with OVCAR-8 ovarian, 28%; in the test with OVCAR-5 ovarian, 52.4%; in the test on OVCAR-4 ovarian, 37.6%; with SK-OV-3 ovarian, 2.09% (active). The growth is 7.25% (active) in the test with IGROV1 ovarian; 1.74% (active) in the test on OVCAR-3 ovarian; 10.4% in the test on HS 578T breast; 6.71% (active) in the test on NCI/ADR-RES ovarian; 43.4% in the test on T-47D breast; 26.3% in the test on BT-549 breast. Also, the growth with MDA-MB-435 melanoma is -37% (active); in the test with SW-620 colon, 20.4%; in the test on MCF7 breast, 16%; in the test with HCT-116 colon, 0.095% (active); with HCC-2998 colon it was -9.27% (active); in the test with KM12 colon, 1.77% (active).
For the compound `Cn1cnc([N+](=O)[O-])c1/C=C1\Oc2ccc(Cl)cc2C1=O`, the growth with SR leukemia was 20.7%; in the test with RPMI-8226 leukemia it was 70.7%; with OVCAR-8 ovarian, 72.5%; in the test on OVCAR-5 ovarian it was 108%; with OVCAR-4 ovarian, 92.3%; with SK-OV-3 ovarian, 96.2%. Besides, the growth is 73.1% with IGROV1 ovarian; 86% in the test with OVCAR-3 ovarian; 104% in the test on HS 578T breast; 100% in the test on NCI/ADR-RES ovarian; 85.1% with T-47D breast; 109% with BT-549 breast. Further, the growth is 86.2% with MDA-MB-435 melanoma; 72% with SW-620 colon; 40.2% with MCF7 breast; 22.4% with HCT-116 colon; 97.4% with HCC-2998 colon; 82.9% in the test on KM12 colon.
With `CC(C)c1[nH]nc2c(NCc3ccc(-c4ccccn4)cc3)nc(SCCN(C)C)nc12`, the growth with SR leukemia was -10.3% (active); with RPMI-8226 leukemia, -14.4% (active); in the test on OVCAR-8 ovarian, 13.9%; in the test with OVCAR-5 ovarian, 21.4%; in the test with OVCAR-4 ovarian, -1.82% (active); in the test on SK-OV-3 ovarian it was 8.24% (active). Moreover, the growth with IGROV1 ovarian is 16.2%; with OVCAR-3 ovarian, 4.83% (active); in the test with HS 578T breast it was 21.4%; with NCI/ADR-RES ovarian it was 7.1% (active); in the test on T-47D breast it was -6.72% (active); in the test with BT-549 breast it was -43.1% (active). For the same compound, the growth was 0.81% (active) in the test with MDA-MB-435 melanoma; 9.8% (active) in the test with SW-620 colon; 4.04% (active) in the test with MCF7 breast; 9.24% (active) with HCT-116 colon; -15.7% (active) in the test with HCC-2998 colon; 8.47% (active) with KM12 colon.

Values taken from PubChem BioAssay (NCI).
